# In the library only some 19% were active in any assay of this set; here they are far more common.
# KB-3-1 tox: qHTS assay for MDR1-selective chemotherapeutics: Primary screen using the parental adenocarcinoma cell KB-3-1. KB-3-1 viability, CellTiter-Glo ATP luminescence, 72 h. Potency, µM (highest dose often 46.1 µM), hits mostly cytotoxic. AID 1347075, 2019. 400,000 compounds, 1.4% hits; also: nearly all actives have a fitted effect of over 60% in size
#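 Using CellTiter-Glo luminescence, growth of non-resistant KB-3-1 adenocarcinoma cells is assessed 72 h after pin-tool compound addition at 37 °C. Normalized responses across the concentration series yield fitted curves.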
# KB-V1 cytotox: qHTS assay for MDR1-selective chemotherapeutics: Primary screen using the drug-selected MDR subline cells KB-V1; Potency, µM (highest dose often 46.1 µM), usual class: cytotoxic; 400,000 compounds, 3.4% hits; AID 1347076, 2019; KB-V1 MDR cells viability, CellTiter-Glo, 72 h; also: nearly all actives have a fitted effect of over 60% in size
#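 Cytotoxicity toward P-gp-expressing KB-V1 cells was determined as loss of CellTiter-Glo luminescence after 72 h at 37 degrees C. Compounds were tested in quantitative HTS format across a concentration range, with curves fitted to normalized data.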
# HT1080 IDH1KD tx: qHTS for induction of synthetic lethality in tumor cells producing 2HG: qHTS for the HT-1080-IDH1KD cell line; HT-1080 IDH1 knockdown viability, ATP luminescence, 48 h; 360,000 compounds, 2% hits; Potency, µM (highest dose often 46.1 µM), without a hit: top-dose activity, negative = toxicity, actives largely listed as cytotoxic; AID 686971, 2013;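 also: 0% = DMSO wells and -100% = cell-free medium wells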
#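 CellTiter-Glo luminescence after 48 h compound exposure at 37 degrees C of IDH1-knockdown HT-1080 cells in 5% FBS RPMI. %Activity scaled between DMSO wells and cell-free media wells, with curves fitted and assigned curve classes.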
# DT40 TDP1 no CPT: qHTS for Inhibitors of human tyrosyl-DNA phosphodiesterase 1 (TDP1): qHTS in cells in absence of CPT. DT40 Tdp1-/- hTDP1 cells, no CPT, ATP luminescence, 48 h. Potency, µM (doses to about 46.2 µM), inactives show top-dose activity change, negative = growth inhibition, most hits filed as inhibitors. 420,000 compounds, 15% hits. AID 686978, 2013; also: nearly all actives have a fitted effect of over 55% in size
#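 Seeded 400 DT40-hTDP1 cells/well (vehicle DMSO, no 20 nM CPT); pinned compounds; ≥48 hr at 37 °C; CellTiter-Glo luminescence as viability measure.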
# TDP1 cell CPT: qHTS for Inhibitors of human tyrosyl-DNA phosphodiesterase 1 (TDP1): qHTS in cells in presence of CPT. 420,000 compounds, 12% hits. Potency, µM (highest dose often 46.2 µM), inactives show at the highest dose activity change, negative = growth inhibition, actives largely listed as inhibitors. chicken DT40 Tdp1-/-;hTDP1 cells + 20 nM CPT, ATP luminescence, 48 h; also: nearly all actives have a fitted effect of over 55% in size
#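 Cell growth measured by CellTiter-Glo luminescence after a minimum 48 h, 37 C compound exposure with 20 nM CPT in Tdp1-knockout DT40 cells stably expressing hTDP1, seeded 400/well; qHTS titration format.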
# HT1080NT lethal: qHTS for induction of synthetic lethality in tumor cells producing 2HG: qHTS for the HT-1080-NT fibrosarcoma cell line; Potency, µM (doses to about 46.1 µM), for inactives: top-dose activity, negative = less viability, usual class: cytotoxic; 360,000 compounds, 1.6% hits; HT-1080-NT fibrosarcoma viability, CellTiter-Glo ATP luminescence, 48 h;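 also: NT is the 2HG producing partner of a matched IDH1 knockdown line; 0% = DMSO-treated cells and -100% = media-only wells without cells; nearly all actives have a fitted effect of over 55% in size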
#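 Compounds were tested in concentration-response format on HT-1080-NT cells for 48 hours at 37 degrees C. Cell viability came from CellTiter-Glo luminescence; curves were classified by r2, response magnitude and activity.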
# * marks the source's active call; other numbers are inactive results; i = inactive; ? = inconclusive; · = not tested or not shown; [ ] = remark or other dose. Calls follow the shape of the dose curve; as a rule, active = well fitted curve in the direction sought with a large enough effect; inconclusive = small, poorly fitted or top-dose-only effect, or another doubt; inactive = no such curve, though single readings can be large; an effect the other way counts as inactive or inconclusive. Unless noted, % is scaled to controls: 0 for no effect and ±100 for the full control effect; potency is read from the fitted curve at half-maximal effect.
SMILES,KB-3-1 tox,KB-V1 cytotox,HT1080 IDH1KD tx,DT40 TDP1 no CPT,TDP1 cell CPT,HT1080NT lethal
CCn1c(=NC(=O)CSC(C)=O)sc2cc(OC)ccc21,i,i,0%,?,?,-6%
Cc1cccc(COC[C@H](Cc2ccccc2)N2CCN(C(=O)c3ccc(C(F)(F)F)cc3)CCC2=O)c1,?,?,?,18µM*,?,?
CC(C)CCNC(=O)C(=O)Nc1c2c(nn1-c1ccc(Cl)cc1)CSC2,·,·,·,12µM*,26µM*,·
COc1cccc(C2CC(=O)Nc3cc4c(cc32)OCCO4)c1OC(C)C (centres undefined),?,?,-20%,?,?,-9%
COc1ccc(N2C(=O)CC(Sc3ncn[nH]3)C2=O)c(OC)c1 (centres undefined),i,i,10µM*,2.9µM*,2.9µM*,?
O=C1SC(SCc2ccccc2)=N/C1=C\c1ccco1,i,i,?,-15%,8%,-1%[9.24 µM]
COc1ccc(C(=O)Nc2ccccc2C(=O)N/N=C/c2cccc3ccccc23)cc1,?,?,18µM*,16µM*,21µM*,18µM*
Cc1ccc(C)c(CN2C(=O)c3ccccc3S(=O)c3ccc(C(=O)NCc4ccco4)cc32)c1 (centres undefined),i,?,·,16µM*,?,·
CN(c1ccccc1)S(=O)(=O)c1cccc(C(=O)NC2CCCC2)c1,·,·,0%,?,?,-4%
Cc1cc(-c2ccccc2)cc(-c2ccccc2)[n+]1C,?,i,-18%,8.2µM*,10µM*,-13%
COc1ccc(N2CCN(C(=O)CCS(=O)(=O)c3ccc4c(c3)NC(=O)CO4)CC2)cc1,i,?,-8%,16µM*,?,1%
O=S(=O)(NCC(c1ccco1)N1CCN(c2ccc(F)cc2)CC1)c1ccc(F)cc1 (centres undefined),i,15µM*,-4%,?,23µM*,-2%
Cc1ccc(S(=O)(=O)Nc2ccc(C(=O)Nc3cc(C)on3)cc2)cc1,i,i,10%,-15%,3%,26%
Nn1cnc2scc(-c3ccco3)c2c1=O,i,i,-10%,?,?,0%
CSc1cccc(NS(=O)(=O)c2cn(C)cn2)c1,i,i,2%,-1%,-26%,-5%
CCNC(=O)C1(C)CCCN(C(=O)CCc2cccs2)C1 (centres undefined),i,i,?,-12%,-25%,19%
COc1ccc(Sc2nc(-c3ccccn3)ncc2OC)cc1,i,?,?,3.3µM*,2.9µM*,?
CCOC(=O)c1ccc(S(=O)(=O)N2CCN(CC(O)COc3cccc(C(C)=O)c3)CC2)cc1 (centres undefined),i,i,-4%,-6%,-10%,-7%
Cc1ccc(C)c(N2CCN(C(=O)Nc3cn(CC(C)C)c(=O)c4ccccc34)CC2)c1,?,i,·,16µM*,13µM*,·
O=C(N/N=C/c1cc(Br)c(O)c(Br)c1)c1cc2c(ccc3ccccc32)o1,i,?,?,?,13µM*,-26%
CCOc1ccccc1N(C)C(=O)c1cn(C)c(=O)c2ccccc12,i,i,11%,-14%,5%,0%

# Screening results as filed in PubChem BioAssay.
